Results published in ChEMBL document CHEMBL3988442, “University of Dundee, Small-Polar-MMV Screening Library” (2021).
For some of these results: Results with a measured potency or affinity are listed apart.

What was measured:
Parameters in all cases: scale not given: direction of the effect not stated beside the values
[1] = biological target: Protein translocase subunit SecA (Escherichia coli (strain K12)) (UniProt P10408); experiment: Assay to Identify E. coli SecA ATPase Inhibitors; format: functional; conditions: 30 µM
[2] = biological target: T1, Ubiquitin-activating enzyme e1, putative (Leishmania donovani (strain BPK282A1)) (UniProt E9BSI1); experiment: Leishmania donovani Ubiquitin Activating Enzyme (LdE1); format: functional; conditions: 30 µM
T1 sequence (whole entry): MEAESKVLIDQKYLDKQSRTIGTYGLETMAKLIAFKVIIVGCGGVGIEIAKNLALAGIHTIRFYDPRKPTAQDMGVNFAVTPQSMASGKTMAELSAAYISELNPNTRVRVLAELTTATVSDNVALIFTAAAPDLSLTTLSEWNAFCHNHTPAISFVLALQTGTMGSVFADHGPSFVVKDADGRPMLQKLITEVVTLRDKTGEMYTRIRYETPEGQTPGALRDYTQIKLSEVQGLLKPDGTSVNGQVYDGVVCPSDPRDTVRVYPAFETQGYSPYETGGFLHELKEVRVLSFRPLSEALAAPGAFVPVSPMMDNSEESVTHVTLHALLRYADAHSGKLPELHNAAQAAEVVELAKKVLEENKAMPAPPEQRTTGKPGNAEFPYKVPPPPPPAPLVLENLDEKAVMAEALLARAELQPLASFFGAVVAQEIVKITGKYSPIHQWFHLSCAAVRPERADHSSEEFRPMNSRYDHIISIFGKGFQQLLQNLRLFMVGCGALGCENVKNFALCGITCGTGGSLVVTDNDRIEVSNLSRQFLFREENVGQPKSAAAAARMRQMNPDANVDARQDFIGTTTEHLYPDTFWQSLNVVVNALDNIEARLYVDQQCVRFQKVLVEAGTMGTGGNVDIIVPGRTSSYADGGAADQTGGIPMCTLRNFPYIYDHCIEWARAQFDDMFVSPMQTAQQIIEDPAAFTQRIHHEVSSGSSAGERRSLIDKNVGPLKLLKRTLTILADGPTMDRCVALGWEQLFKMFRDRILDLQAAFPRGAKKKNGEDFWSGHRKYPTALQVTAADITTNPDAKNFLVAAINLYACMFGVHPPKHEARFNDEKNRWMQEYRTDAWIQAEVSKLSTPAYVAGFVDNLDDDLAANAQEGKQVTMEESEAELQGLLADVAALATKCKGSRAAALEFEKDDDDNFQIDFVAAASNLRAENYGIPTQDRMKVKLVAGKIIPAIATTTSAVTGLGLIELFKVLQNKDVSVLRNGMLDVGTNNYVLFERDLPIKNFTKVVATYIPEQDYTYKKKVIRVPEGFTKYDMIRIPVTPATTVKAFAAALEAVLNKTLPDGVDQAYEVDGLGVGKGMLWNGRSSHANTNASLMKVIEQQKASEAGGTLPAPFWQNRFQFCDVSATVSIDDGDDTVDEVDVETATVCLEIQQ

[3] = biological target: AMP-activated protein kinase, AMPK (Homo sapiens) (UniProt P54646+O43741+P54619+Q9UGJ0+Q9Y478+Q13131+Q9UGI9); experiment: AMP-dependent Kinase enzyme assay. An in vitro enzyme assay that detects ADP turnover that is directly proportional to AMPK activity. This uses naive AMPK that is activated during the assay with MK-8722; format: functional; conditions: 30 µM
[4] = biological target: Sialic acid-binding Ig-like lectin 9 (Homo sapiens) (UniProt Q9Y336); experiment: Hs-Siglec9 ALPHAscreen SOP 20170721; conditions: 10 µM
[5] = system: Trypanosoma cruzi; experiment: Trypanosoma cruzi phosphomannomutase and mannose-1-phosphate guanylyltransferase assay; format: functional; conditions: 10 µM
[6] = biological target: T2, Arginase-2, mitochondrial (Homo sapiens) (UniProt P78540); experiment: in vitro enzyme assay to detect the production of urea directly proportional to the activity of Arginase II; format: functional; conditions: 33.3 µM; note: in the data most compounds retested in dose-response had high values
T2 sequence (whole entry): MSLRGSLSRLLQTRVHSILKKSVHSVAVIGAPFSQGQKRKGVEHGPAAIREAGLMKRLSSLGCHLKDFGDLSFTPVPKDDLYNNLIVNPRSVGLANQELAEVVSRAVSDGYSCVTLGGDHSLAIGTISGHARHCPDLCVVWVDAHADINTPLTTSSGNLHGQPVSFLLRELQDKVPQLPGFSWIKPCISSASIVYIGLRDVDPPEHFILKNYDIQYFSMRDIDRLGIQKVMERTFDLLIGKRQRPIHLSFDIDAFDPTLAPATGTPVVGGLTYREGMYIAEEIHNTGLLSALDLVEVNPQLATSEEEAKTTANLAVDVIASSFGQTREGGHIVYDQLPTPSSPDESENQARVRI

[7] = biological target: T3, Proteasome subunit beta (Trypanosoma cruzi) (UniProt O96673); experiment: Trypanosoma cruzi proteasome chymotrypsin-like activity (TcProtChymo) assay.; note: in the data most compounds retested in dose-response had high values; format: functional; conditions: 9.37 µM
T3 sequence (whole entry): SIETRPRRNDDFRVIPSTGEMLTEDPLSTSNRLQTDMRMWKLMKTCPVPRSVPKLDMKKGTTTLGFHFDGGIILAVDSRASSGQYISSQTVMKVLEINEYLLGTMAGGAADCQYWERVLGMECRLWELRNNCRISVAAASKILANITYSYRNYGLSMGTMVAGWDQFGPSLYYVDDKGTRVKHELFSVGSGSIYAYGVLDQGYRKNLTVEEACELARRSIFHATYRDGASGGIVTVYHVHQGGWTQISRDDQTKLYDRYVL

[8] = species on record: Homo sapiens; experiment: To identify inhibition of the IFN signalling (Jak-Stat) pathway via expression of an eGFP reporter gene under the control of an IFN-stimulated response element (ISRE) containing MxA promoter.; format: functional; conditions: 30 µM
[9] = biological target: T4, Tyrosyl-tRNA synthetase, putative (Trypanosoma cruzi (strain CL Brener)) (UniProt Q4DSP6); experiment: Trypanosoma cruzi tyrosyl tRNA synthetase (TcYRS) _High Tyrosine SOP; format: functional; conditions: 30 µM; note: in the data most compounds retested in dose-response had high values
T4 sequence (whole entry): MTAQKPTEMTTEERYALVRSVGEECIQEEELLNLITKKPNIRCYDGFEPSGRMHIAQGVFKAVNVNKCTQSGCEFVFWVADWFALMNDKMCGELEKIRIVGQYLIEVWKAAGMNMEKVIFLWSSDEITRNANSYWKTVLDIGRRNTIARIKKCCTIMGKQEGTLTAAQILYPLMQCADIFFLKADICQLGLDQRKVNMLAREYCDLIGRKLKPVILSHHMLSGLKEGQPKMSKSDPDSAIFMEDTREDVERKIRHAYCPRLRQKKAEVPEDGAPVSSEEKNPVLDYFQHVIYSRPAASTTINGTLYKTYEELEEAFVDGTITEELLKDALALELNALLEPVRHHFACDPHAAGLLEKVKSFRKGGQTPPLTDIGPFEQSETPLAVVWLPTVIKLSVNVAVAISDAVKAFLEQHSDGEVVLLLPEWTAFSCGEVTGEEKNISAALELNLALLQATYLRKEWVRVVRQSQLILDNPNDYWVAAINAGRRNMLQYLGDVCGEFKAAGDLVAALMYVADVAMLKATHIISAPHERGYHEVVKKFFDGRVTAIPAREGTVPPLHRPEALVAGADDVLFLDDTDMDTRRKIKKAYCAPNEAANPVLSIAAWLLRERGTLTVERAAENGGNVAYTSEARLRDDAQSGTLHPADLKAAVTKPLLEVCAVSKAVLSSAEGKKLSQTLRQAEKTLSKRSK

[10] = biological target: T4, Tyrosyl-tRNA synthetase, putative (Trypanosoma cruzi (strain CL Brener)); experiment: Trypanosoma cruzi tyrosyl tRNA synthetase (TcYRS) SOP; format: functional; conditions: 30 µM
[11] = biological target: Chromo domain-containing protein 1 (Saccharomyces cerevisiae (strain ATCC 204508 / S288c) (Baker's yeast)) (UniProt P32657); experiment: ScCHD-1 Enzyme Inhibition Assay; format: functional; conditions: 30 µM; note: in the data most compounds retested in dose-response had high values
Sequence of Chromo domain-containing protein 1 (Saccharomyces cerevisiae (strain ATCC 204508 / S288c) (Baker's yeast)) (P32657 whole entry, the tested form may be a part): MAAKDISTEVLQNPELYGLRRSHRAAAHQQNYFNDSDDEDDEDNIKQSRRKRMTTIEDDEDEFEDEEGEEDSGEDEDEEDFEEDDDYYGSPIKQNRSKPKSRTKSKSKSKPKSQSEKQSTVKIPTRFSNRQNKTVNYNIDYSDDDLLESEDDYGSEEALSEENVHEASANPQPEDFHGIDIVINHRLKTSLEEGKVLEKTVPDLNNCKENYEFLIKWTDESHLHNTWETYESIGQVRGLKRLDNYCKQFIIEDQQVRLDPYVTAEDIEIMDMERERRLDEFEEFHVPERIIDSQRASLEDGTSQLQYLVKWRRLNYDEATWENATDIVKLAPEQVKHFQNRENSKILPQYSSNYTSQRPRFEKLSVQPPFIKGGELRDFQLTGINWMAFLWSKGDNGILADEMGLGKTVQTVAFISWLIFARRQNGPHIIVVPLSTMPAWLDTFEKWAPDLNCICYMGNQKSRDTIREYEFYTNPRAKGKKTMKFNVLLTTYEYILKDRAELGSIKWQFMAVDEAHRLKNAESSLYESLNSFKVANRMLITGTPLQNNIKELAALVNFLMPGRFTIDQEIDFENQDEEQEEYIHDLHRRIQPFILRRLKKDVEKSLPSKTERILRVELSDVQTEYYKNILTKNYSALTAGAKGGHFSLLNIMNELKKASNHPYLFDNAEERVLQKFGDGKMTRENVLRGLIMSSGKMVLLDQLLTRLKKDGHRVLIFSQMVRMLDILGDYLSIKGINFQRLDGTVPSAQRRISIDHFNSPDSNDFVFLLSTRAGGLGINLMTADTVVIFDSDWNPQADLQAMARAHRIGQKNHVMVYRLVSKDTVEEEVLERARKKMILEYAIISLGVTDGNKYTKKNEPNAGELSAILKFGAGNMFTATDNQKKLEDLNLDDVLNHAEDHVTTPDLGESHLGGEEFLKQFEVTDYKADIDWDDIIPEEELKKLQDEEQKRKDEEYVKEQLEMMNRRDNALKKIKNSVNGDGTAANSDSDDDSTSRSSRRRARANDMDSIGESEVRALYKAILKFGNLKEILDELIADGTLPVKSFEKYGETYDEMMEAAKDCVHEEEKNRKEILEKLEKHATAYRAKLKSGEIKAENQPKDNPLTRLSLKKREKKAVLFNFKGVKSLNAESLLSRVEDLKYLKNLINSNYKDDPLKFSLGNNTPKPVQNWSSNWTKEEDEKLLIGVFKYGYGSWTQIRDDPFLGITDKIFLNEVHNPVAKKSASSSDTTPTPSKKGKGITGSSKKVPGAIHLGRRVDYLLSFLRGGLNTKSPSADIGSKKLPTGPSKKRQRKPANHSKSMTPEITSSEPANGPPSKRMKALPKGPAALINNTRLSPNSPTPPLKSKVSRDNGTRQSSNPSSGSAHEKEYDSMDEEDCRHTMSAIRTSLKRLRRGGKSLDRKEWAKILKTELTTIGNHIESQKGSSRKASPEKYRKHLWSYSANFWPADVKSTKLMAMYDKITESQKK

Sequence of Protein translocase subunit SecA (Escherichia coli (strain K12)) (P10408 whole entry): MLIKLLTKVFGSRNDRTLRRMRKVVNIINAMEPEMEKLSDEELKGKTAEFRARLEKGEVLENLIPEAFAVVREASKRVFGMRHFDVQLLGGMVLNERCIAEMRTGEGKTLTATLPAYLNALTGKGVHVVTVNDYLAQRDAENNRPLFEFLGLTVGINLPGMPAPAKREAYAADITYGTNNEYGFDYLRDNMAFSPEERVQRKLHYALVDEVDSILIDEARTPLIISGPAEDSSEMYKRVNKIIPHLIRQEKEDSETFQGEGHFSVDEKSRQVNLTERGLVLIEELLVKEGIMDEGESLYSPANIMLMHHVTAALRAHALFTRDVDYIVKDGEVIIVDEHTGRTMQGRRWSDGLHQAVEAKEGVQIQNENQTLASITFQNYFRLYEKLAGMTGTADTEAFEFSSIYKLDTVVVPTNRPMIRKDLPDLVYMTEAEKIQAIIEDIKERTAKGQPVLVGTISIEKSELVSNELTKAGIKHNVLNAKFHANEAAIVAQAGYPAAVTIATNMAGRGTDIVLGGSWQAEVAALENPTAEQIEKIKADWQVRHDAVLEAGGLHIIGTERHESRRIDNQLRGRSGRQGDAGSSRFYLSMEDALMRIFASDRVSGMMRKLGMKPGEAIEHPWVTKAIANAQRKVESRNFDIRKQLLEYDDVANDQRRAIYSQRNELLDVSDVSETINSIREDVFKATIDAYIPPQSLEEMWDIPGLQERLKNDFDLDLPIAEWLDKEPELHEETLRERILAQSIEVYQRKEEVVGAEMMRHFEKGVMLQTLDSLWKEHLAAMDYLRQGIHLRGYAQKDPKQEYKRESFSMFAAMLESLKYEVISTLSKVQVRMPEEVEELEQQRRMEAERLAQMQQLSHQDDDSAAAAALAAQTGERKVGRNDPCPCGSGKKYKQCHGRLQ
Sequence of Sialic acid-binding Ig-like lectin 9 (Homo sapiens) (Q9Y336 whole entry): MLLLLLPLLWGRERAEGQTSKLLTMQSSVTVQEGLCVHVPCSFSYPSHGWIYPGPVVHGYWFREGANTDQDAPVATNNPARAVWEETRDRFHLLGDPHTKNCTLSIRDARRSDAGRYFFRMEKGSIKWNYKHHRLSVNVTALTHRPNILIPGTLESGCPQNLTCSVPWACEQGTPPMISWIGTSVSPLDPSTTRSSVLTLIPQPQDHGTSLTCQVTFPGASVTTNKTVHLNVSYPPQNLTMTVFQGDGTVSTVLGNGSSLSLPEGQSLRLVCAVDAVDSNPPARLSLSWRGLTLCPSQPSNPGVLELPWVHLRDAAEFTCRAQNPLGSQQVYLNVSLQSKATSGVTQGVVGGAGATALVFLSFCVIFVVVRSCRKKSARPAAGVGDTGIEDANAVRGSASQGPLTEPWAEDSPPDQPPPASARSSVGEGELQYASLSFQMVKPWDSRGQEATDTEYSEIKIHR

SMILES	Percent Effect [1]	Percent Effect [2]	Percent Effect [3]	Percent Effect [4]	Percent Effect [5]	Percent Effect [6]	Percent Effect [7]	Percent Effect [8]	Percent Effect [9]	Percent Effect [10]	Percent Effect [11]
Cc1cc(CC(=O)N2CCCC2c2nc(C(C)C)no2)on1 (stereo not given)	-3.03%	20.8%	-13.1%	26.8%	8.84%	3.97%	18.8%	5.27%	6.32%	15.4%	-9.95%
O=C1[C@H]2CC[C@H](CN(Cc3ccccc3OC(F)F)C2)N1CC1CC1	2.17%	13.5%	8.9%	13.9%	4.05%	13.3%	17.1%	19%	7.94%	17.1%	-1.8%
Cn1ccc(CN2CCC(c3ccccc3)CC2)cc1=O	-7.43%	15.6%	-2.22%	11.1%	-0.374%	3.92%	8.11%	14.7%	8.74%	19.5%	-7.5%
O=C(c1cc(Cl)cc(Cl)c1)N1CCN(c2nccs2)CC1	-2.62%	13.7%	5.26%	6.34%	0.588%	10.4%	19.2%	0.362%	4.3%	20%	-10.5%
COc1ccc(CN2CCC3(CC(=O)N(c4cncnc4)C3)C2)cc1 (stereo not given)	-1.48%	16.2%	5.08%	-9.74%	-3.81%	-7.33%	12.9%	5.2%	1.08%	7.69%	-3.32%
CC(=O)N1CCN(Cc2nnc(C(C)(C)C)o2)CC1	0.446%	5.41%	-5.16%	-0.469%	-0.772%	2.86%	14.3%	7.35%	1.59%	9.76%	-3.99%
CCCS(=O)(=O)N1C[C@H]2OC(=O)N(CCc3cccc(Cl)c3)[C@H]2C1	-5.06%	2.67%	-2.35%	-2.36%	-3.21%	-2.08%	5.93%	16.4%	-0.546%	3.7%	-2.16%
CN1CCOC(CNCc2nc(-c3ccccc3)cs2)C1 (stereo not given)	-3.28%	-12.7%	-8.45%	1.64%	5.95%	-1.9%	1.39%	-25.8%	1.48%	1.27%	4.02%
CN(C)S(=O)(=O)N1CC[C@@H]2CN(Cc3cnn(C)c3)C[C@@H]2C1	-6.2%	-2.6%	26.8%	-2.67%	-4.63%	0.645%	0.696%	33.3%	-1.06%	-1.28%	-3.27%
CN(C)c1cc(CNC(=O)c2ccc(=O)[nH]n2)ccn1	-2.65%	18.2%	-1.88%	-14.6%	3.82%	-2.32%	17.9%	4.06%	9.52%	30.6%	-19.7%
Cc1cc(C(=O)N2C[C@@H]3COC[C@]3(c3nnc(C4CC4)o3)C2)on1	-4.61%	13.3%	-3.2%	-0.841%	1.16%	-46.4%	7.52%	-5.46%	-5.21%	5%	-9%
Cc1csc(N2CCCN(C(=O)C3(C#N)CCCCC3)CC2)n1	-0.0182%	-2.63%	4.54%	-2.41%	-0.188%	0.766%	-3.34%	-13.6%	0.49%	-2.44%	10.4%
Cc1ccc(CN2CCOC3(CCCN(C(=O)c4ccco4)C3)C2)s1 (stereo not given)	-0.789%	15.6%	-0.0266%	8.56%	5.41%	-19.3%	17.6%	-8.94%	6.45%	13.6%	-2.11%
CCOCCn1nc(C)cc1C(=O)N1CC[C@](C)(O)[C@H](C)C1	-5.83%	5.41%	-0.231%	3.85%	-4.25%	-1.91%	6.03%	-3.48%	2.65%	9.76%	-1.04%
Cc1ccc(C(=O)NS(=O)(=O)c2cc(Cl)ccc2Cl)c(=O)[nH]1	-2.59%	5.41%	-4.48%	13.3%	4.18%	-2.4%	4.67%	32%	5.94%	23.2%	-3.61%
CCOCC1CN(Cc2ccoc2)Cc2ncn(CC3CC3)c21 (stereo not given)	-8.23%	-2.7%	0.834%	4.02%	-2.34%	-0.833%	10.1%	3.58%	4.95%	-1.22%	-0.436%
CNC(=O)[C@H]1C[C@H]2OCC[C@H]2N(Cc2ccc(C)o2)C1	-0.274%	7.79%	4.6%	0.238%	-6.02%	-4.52%	9.57%	7.69%	1.06%	8.97%	-6.31%
CC1CN(C(=O)c2ccn(-c3cccc(Cl)c3)n2)CCO1 (stereo not given)	-7.39%	20.8%	0.341%	6.09%	7.87%	-2.13%	17.4%	16.3%	8.74%	24.4%	-10.1%
CC1CCN(CCNC(=O)C2CCN(S(N)(=O)=O)CC2)CC1	-1.93%	9.72%	-5.79%	-4.04%	-3.4%	1.77%	10%	3.48%	2.1%	5.13%	-2.96%
CCCNC(=O)COc1ccc(C)cn1	-4.18%	11%	-5.89%	4.96%	4.76%	-0.798%	6.59%	-7.03%	6.25%	-3.7%	-11.8%
